Laboratory results as given in PubChem BioAssay AID720706 (Broad Institute, 2013).
Where “and” joins values, the source holds several entries; their conditions need not be identical. Equal values may be shown once. The campaign covered roughly 350,000 compounds. About 5,500 (1.6%) were called active.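 How the source made its calls: active means significant combined selectivity score with lowered wild-type GFP, culture density cut under 30%, mutant RFP and density less affected; inactive means any of these conditions unmet.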 The full list was thinned out, with actives kept by preference.

Assay: reduced GFP signal of wild-type E. coli, primary screen, bacterial rRNA inhibitor project, GFP/RFP fluorescence, OD600, single point (AID 720706)
Details: E. coli WT GFP vs humanized-ribosome RFP mutants, 24 h; GFP signal change (wild-type ribosome): stronger effect = lower value, DMSO median 0, no signal -100; OD600 change: measured here: OD600 growth, DMSO median 0, no signal -100; RFP signal change: measured here: RFP humanized mutant strains, DMSO median 0, no signal -100, concentration not given here

Structure (SMILES) | GFP signal change (wild-type ribosome) | OD600 change | RFP signal change
Cc1cccc(NS(=O)(=O)c2ccc(C)c(C(=O)NCC(c3ccccc3)N(C)C)c2)c1 (stereo not given) | 4.21% (inactive) | 4.97% | 2.06%
CO[C@@H]1CN(C)C(=O)c2ccc(NC(=O)C3CC3)cc2OC[C@H](C)N(C(C)=O)C[C@H]1C | 2.84% (inactive) | 2.36% | -2.71%
COc1ccc2c3c([nH]c2c1)[C@@H](CO)N(C(=O)CC1CC1)CC31CCN(Cc2cccnc2)CC1 | 1.59% (inactive) | 3.97% | 3.46%
O=C(NCCN1CCCCC1)[C@@H]1N[C@@H]2c3ccc(-c4ccccc4)c(=O)n3C[C@@H]2[C@H]1CO | -1.4% (inactive) | 4.26% | -4%
C[C@@H]1CN([C@H](C)CO)C(=O)c2cc(C#CC3CC3)cnc2O[C@H]1CN(C)C(=O)CC1CC1 | 0.803% (inactive) | 4.53% | -4.43%
C[C@@H]1CCCCO[C@@H](CN(C)C(=O)Nc2ccc(F)cc2)[C@H](C)CN([C@@H](C)CO)C(=O)c2cc(NS(C)(=O)=O)ccc2O1 | -0.965% (inactive) | -0.127% | 0.106%
Cc1ncoc1C(=O)NCCC(c1ccccc1)c1ccccc1 | -22.1% (active) | -9.13% | 0.235%
O=C1CN(S(=O)(=O)Cc2ccccc2)C[C@@H]2[C@@H](c3ccc(C#Cc4cccc(F)c4)cc3)[C@@H](CO)N12 | -6.58% (inactive) | -36.6% | 26.9%
CC(C)NC(=O)N(C)C[C@H]1Oc2cc(-c3cncnc3)ccc2S(=O)(=O)N([C@@H](C)CO)C[C@H]1C | 3.27% (inactive) | 3.02% | -2.21%
CN1c2ccc(-c3ccc(C#N)cc3)cc2[C@@H]2[C@@H](CCN2C(=O)C2CCCCC2)[C@H]1CO | -6.99% (inactive) | -10.9% | 6.2%
Cc1cc(C)n2nc(C(=O)N3CCN(Cc4ccc5c(c4)OCO5)CC3)nc2n1 | 6.71% (inactive) | 4.13% | -0.674%
Cc1ccccc1S(=O)(=O)NC(=O)C1(C)CCN1C(=O)C1(c2ccc(Cl)cc2)CC1 (stereo not given) | -15.3% (active) | 13% | 7.67%
CC(CN1CCOCC1)OC(=O)c1ccc(C(C)(C)C)cc1 (stereo not given) | -5.42% (inactive) | -0.13% | 2.33%
CC(C)NC(=O)N(C)C[C@H]1Oc2c(cccc2N(C)C)C(=O)N(C)C[C@H]1C | 3.79% (inactive) | 5.03% | -1.64%
COc1ccc(/C=N/N(C)C2=NS(=O)(=O)c3ccccc32)cc1OC | 14.8% (inactive) | 9.54% | -0.4%
C=CCNC(=O)c1ccccc1NC(=O)c1ccc(Cl)c(S(=O)(=O)Nc2cccc(C)c2C)c1 | -40% (active) | -4.93% | 9.21%
O=C(N/N=C/c1ccco1)c1ccc(NC(=O)C2CC2)cc1 | 33.5% (inactive) | 14.7% | 3.89%
O=C(CN1CCOCC1)Nc1cccc([N+](=O)[O-])c1 | 31.7% (inactive) | 26.8% | 1.38%
CN(C)CCN(C(=O)C1=COCCO1)c1nc2ccc(Cl)cc2s1 | 2.56% (inactive) | -1.62% | -1.96%
C[C@H](O)C#Cc1ccc([C@H]2[C@H](CO)N3CCCCN(C(=O)c4ccc(F)cc4)C[C@@H]23)cc1 | 4.08% (inactive) | 14.8% | 0.514%

Structure (SMILES) | GFP signal change (wild-type ribosome) | OD600 change | RFP signal change
C[C@H]1CCCCO[C@@H](CN(C)Cc2ccncc2)[C@@H](C)CN([C@@H](C)CO)C(=O)c2cc(NC(=O)Nc3ccc(F)cc3)ccc2O1 | 1.44% (inactive) | 2.48% | -0.987%
O=C(O)c1ccc(-n2nc(-c3ccccc3)c3ccccc3c2=O)cc1 | 2.07% (inactive) | -9.56% | -1.61%
Cc1ccccc1-c1cnc2c(c1)C(=O)N([C@H](C)CO)C[C@@H](C)[C@H](CN(C)C(=O)c1cccnc1)O2 | 2.61% (inactive) | 12.8% | -2.14%
CC(=O)N1C[C@@H]2C(c3ccccc3)[C@H](C1)N2Cc1ccc(F)cc1 (stereo not given in full) | -7.42% (inactive) and -0.918% (inactive) | -6.55% and 0.0005% | 2.17% and -0.988%
Cc1ccc(C(=O)N/C(=C\c2ccc(F)cc2)C(=O)NCCN2CCOCC2)cc1 | 8.39% (inactive) | 9.73% | -0.48%
COc1ccc(/C=C2\CCc3ccccc3C2=O)c(OC)c1OC | -21.9% (active) | -16.9% | -4.31%
CCNC(=O)[C@@H]1[C@@H](CO)[C@@H]2Cn3c(ccc(C4=CCCCC4)c3=O)[C@@H]2N1Cc1ccccc1F | 1.16% (inactive) | -2.39% | 5.54%
N#CCSc1nn(-c2ccc(F)cc2)c(=S)s1 | -34% (active) | -20.7% | -5.63%
NC(=O)c1ccc(CN2CCC(Cc3ccccc3)CC2)cc1 | 20.9% (inactive) | 10.4% | 1.24%
CC(C)(C)OC(=O)N1CCC(NC(=O)c2[nH]cnc2C(=O)N[C@@H](Cc2ccccc2)C(=O)OCc2ccccc2)CC1 | 12.4% (inactive) | -1.46% | 0.755%
Cc1noc(C)c1S(=O)(=O)Nc1ccc2c(c1)C(=O)N([C@@H](C)CO)C[C@@H](C)[C@@H](CN(C)C)O2 | 5.72% (inactive) | -2.97% | -0.906%
CN(c1ccc(O)cc1)c1nc(-c2cccnc2)cs1 | -12.4% (inactive) | -11.5% | -4.17%
N#Cc1ccc(CSc2ncccn2)cc1 | -4.06% (inactive) | -1.11% | -0.806%
N#Cc1cccc(-c2ccc(C3[C@@H]4CNC[C@H]3N4)cc2)c1 (stereo not given in full) | -0.575% (inactive) | 6.2% | 2%
COc1ccc2c3c([nH]c2c1)[C@@H](CO)N(C(=O)CN1CCOCC1)CC31CCN(C)CC1 | 1.95% (inactive) | 7.83% | 0.695%
CCN(CC)CCN(C(=O)c1cc(Cl)sc1Cl)c1nc2cc3c(cc2s1)OCO3 | 4.27% (inactive) | -1.1% | -0.673%
Nc1nonc1-n1nnc(C(=O)N/N=C/c2ccc(Cl)cc2)c1-c1ccc2c(c1)OCO2 | 0.08% (inactive) | 0.681% | -3.98%
COc1cc(/C=N/NC(=S)Nc2cccnc2)cc(OC)c1O | 1.59% (inactive) | 0.97% | -1.01%
CCC(=O)Nc1ccc2c(c1)C(=O)N(C)[C@H]1CC[C@H](CC(=O)NCC3CCCCC3)O[C@H]1CO2 | -0.704% (inactive) | -0.374% | -0.863%
O=C(CCC(=O)c1cccs1)NC1CCCCCC1 | 13.3% (inactive) | 16.6% | 0.589%

Structure (SMILES) | GFP signal change (wild-type ribosome) | OD600 change | RFP signal change
COc1ccc(/C=C2/CCCc3ccccc3C2=O)cc1 | -37.4% (inactive) | -62.5% | -10.8%
O=C(NCc1ccc2c(c1)OCO2)c1c(-c2ccsc2)sc2ccccc12 | -2.63% (inactive) | 5.46% | -0.565%
O=C(O)c1ccc(NS(=O)(=O)c2cccc3nsnc23)cc1 | 12.3% (inactive) | 9.27% | 0.548%
Cc1ccc(S(=O)(=O)NC(C)C(=O)NCc2ccc(Cl)cc2)cc1 (stereo not given) | -22.7% (active) | -10.8% | -4.03%
O=C(CCC(=O)c1cccs1)Nc1nc2ccccc2s1 | -21.4% (active) | -16.4% | -0.615%
CCOc1ccc(NC(=O)CC2C(=O)N(c3ccccc3)C(=O)N2CCOC)cc1 (stereo not given) | -0.19% (inactive) | 4.93% | -3.42%
O=C(CNC(=O)Cc1ccccc1)N=Nc1c(O)[nH]c2ccc(Br)cc12 | -1.63% (inactive) | 10% | 0.336%
Cc1ccc(C(=O)Nc2ccccc2-c2ccccc2)cc1S(=O)(=O)Nc1ccccc1 | -14.3% (inactive) | -30.9% | -8.24%
Cc1nn(-c2ccccc2)c(Cl)c1/C=N/NC(=O)c1nn(C)cc1[N+](=O)[O-] | -30.3% (active) | 4.85% | 0.73%
Cc1cc(C(=O)COc2ccccc2Cl)c(C)n1C1CC1 | -19.2% (inactive) | -34.3% | 0.284%
O=C(C[C@@H]1C[C@H]2c3cc(NS(=O)(=O)c4ccc(F)cc4)ccc3O[C@H]2[C@H](CO)O1)NCCc1ccccc1 | 0.771% (inactive) | -17.4% | 2.06%
Cc1c(C(=O)NCCN2CCOCC2)sc2nc(-c3ccc(F)cc3)cn12 | -16.9% (active) | -2.55% | 3.25%
COc1ccc(S(=O)(=O)Nc2ccc3c(c2)C(=O)N([C@H](C)CO)C[C@@H](C)[C@@H](CN(C)CC2CCCCC2)O3)cc1 | 3.31% (inactive) | -3.13% | -1.7%
CC(C)(C)C1CCC(=NNC(=O)c2cc(-c3ccccc3)n[nH]2)CC1 (stereo not given) | -8.44% (inactive) | 6.81% | -1.93%
Brc1ccccc1CN1CCC(Cc2ccccc2)CC1 | -24.7% (active) | -12% | -3.42%
COC(=O)c1c(-c2ccc(C)cc2)csc1N | -1.07% (inactive) | -0.1% | 43.8%
CC(C)n1c(=S)[nH]c2cc(C(F)(F)F)ccc21 | -0.904% (inactive) | -3.6% | -3.06%
Cn1cc(C2OC(=O)c3ccccc32)c2ccccc21 (stereo not given) | -10.5% (active) | -18.9% | -4.84%
COc1ccc(NC(=O)N(C)C[C@H]2Oc3ccc(NC(=O)Nc4ccc5c(c4)OCO5)cc3C(=O)N([C@H](C)CO)C[C@H]2C)cc1 | 0.515% (inactive) | 4.81% | 0.195%
O=C(C1CCCC1)N1CC(=O)N2[C@H](CO)[C@H](c3ccc(Br)cc3)[C@@H]2C1 | -0.977% (inactive) | -0.944% | 0.246%
